Source: PubChem
Rows were chosen to be rich in hits. Some 9.5% of all compounds tested hit in one or more screens of this group.
Pf growth 48h: inhibits P. falciparum growth in the first generation, 48 h | P. falciparum luciferase growth in erythrocytes, 48 h | Potency, µM (doses to about 28.7 µM), actives largely listed as inhibitors | hit rate 5.9% among 310,000; active means well fitted inhibition curve with a large enough effect; inconclusive means small, poorly fitted or top-dose-only effect, or another doubt; inactive means no such curve, though single readings can be large or run the other way
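Parasite viability was followed by luminescence of a genomically integrated firefly luciferase. Cultures held 0.1% parasitemia at 2% hematocrit (final), incubated under 5% CO2 at 37 C.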
SARS PLpro yeast: blocks SARS-CoV papain-like protease in a yeast assay. Potency, µM (doses to about 32.9 µM), most hits filed as activators. S. cerevisiae expressing SARS-CoV PLpro, growth rescue. hit rate 0.19% among 330,000; further: nearly all actives have a fitted effect of over 55% in size
NS1 inh: blocks influenza NS1 protein function; Potency, µM (highest dose often 46.1 µM); hit rate 0.4% among 270,000; AID 2326; further: actives are rising curves; nearly all actives have a fitted effect of over 50% in size
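OD600 was taken as the measure of yeast growth restored by compound in an NS1-expressing S. cerevisiae strain. Cells had been washed out of glucose medium and diluted 1:100 into galactose -URA medium, pH 6.0.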
Pf growth 96h: P. falciparum growth inhibition at 96 hours. P. falciparum luciferase reporter growth, 96 h. AID 504834. hit rate 6.9% among 320,000. Potency, µM (series often up to 28.7 µM), usual class: inhibitors; active means well fitted inhibition curve with a large enough effect; inconclusive means small, poorly fitted or top-dose-only effect, or another doubt; inactive means no such curve, though single readings can be large or run the other way
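Delayed-death screen, second-generation endpoint: infected erythrocytes, 2% hematocrit, 0.05% parasitemia final; 96 hours at 37 C, 5% CO2; luciferase detection reagent; luminescence decrease equals reduced growth.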
RE007 growth inh: less growth of the S. pombe RE007 Vpr strain. Potency, µM (titrated, usually from 92.2 µM), actives largely listed as inhibitors. AID 651644. hit rate 0.21% among 360,000. S. pombe RE007 Vpr strain, BacTiter-Glo ATP luminescence, 24 h; active means well fitted falling curve with a large enough effect; inconclusive means small, poorly fitted or top-dose-only effect; inactive means no such curve, though single readings can be large or run the other way; further: nearly all actives have a fitted effect of over 50% in size
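Fission yeast RE007 carrying one integrated HIV-1 vpr copy, seeded at OD 0.01 in PMG+AL medium with 23 nL pinned compound. Grown 24 h at 30 degrees; viability read by BacTiter-Glo luminescence after 5 min.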
Numbers stand for hits; i = inactive; ? = inconclusive; nt = no result shown; [ ] = dose if it differs, or a comment. Unless noted, the call rests on the fitted dose curve.

SMILES	Pf growth 48h	SARS PLpro yeast	NS1 inh	Pf growth 96h	RE007 growth inh
CC1CCN(c2ccc3nnc(CCC(=O)N4CCN(c5ccc(F)cc5)CC4)n3n2)CC1	5.2µM	?	i	i	i
O=C(NC(=S)Nc1ccc(S(=O)(=O)Nc2nccs2)cc1)c1ccccc1	i	i	i	13µM	i
CC(=O)Nc1sc2c(c1C(c1ccccn1)N1CCCC1)CCCC2 (stereo not given)	9.3µM	i	nt	10µM	i
O=C(NCCSc1c[nH]c2ccccc12)c1ccc(Br)o1	i	i	i	2.08µM	i
COc1ccc(CN2CCC(C(=O)Nc3ccc(Oc4ccccc4)nc3)CC2)cc1F	?	i	i	?	i
Cc1[nH]nc(N=CC2=C(O)CC(c3ccco3)CC2=O)c1-c1ccccc1 (stereo not given)	?	i	i	7.38µM	i
Cc1ccc([N+](=O)[O-])cc1NC(=S)NCCc1ccccc1	i	i	i	13.1µM	i
CCOC(=O)c1cnc(-n2nc(C)cc2C)nc1N(C)C	?	i	i	nt	i
O=C1NC(=O)C(=Cc2ccc3c(c2)OCO3)C(=O)N1	i	i	nt	9.3µM	nt
CC[C@@]12CCCN3CCc4c(n(c5ccccc45)[C@](O)(C(=O)OC)C1)C32 (stereo not given in full)	i	nt	nt	?	nt
CC1CCC2(CC1)NC(=O)N(CC(=O)N1CCN(C(=O)c3ccco3)CC1)C2=O (stereo not given)	i	i	nt	i	i
CCOc1ccc(Nc2ccnc3cc(Cl)ccc23)cc1	i	i	i	i	i
Cc1cc2oc(C(=O)Nc3ccc(S(=O)(=O)Nc4nccs4)cc3)cc(=O)c2cc1Cl	i	?	i	13µM	i
CC(C(=O)Nc1ccccc1-c1ccccc1)N1CCN(Cc2ccccc2)CC1 (stereo not given)	13µM	i	i	?	i
CCOC(=O)C1CCN(C(=O)c2ccc3c(=O)n4nc(Nc5cc(C)ccc5C)sc4nc3c2)CC1	?	i	i	2.9µM	i
CCOc1ccc(Cn2c(C)nc([N+](=O)[O-])c2SCC(O)CCl)cc1[N+](=O)[O-] (stereo not given)	10.4µM	i	i	nt	i
Cc1c(C(=O)NCCN2C(=O)S/C(=C\c3cccnc3)C2=O)cccc1[N+](=O)[O-]	5.22µM	i	i	?	i
CC1(C)S[C@@H]2[C@H](NC(=O)Cc3ccccc3)C(=O)N2[C@@H]1C(=O)O	i	nt	i	i	nt
CC(C)Oc1ccc(CN2CCCC(CO)(Cc3ccccc3)C2)cc1CO (stereo not given)	i	i	i	i	i
CCCS(=O)(=O)NC(=O)C1(C)CCCN(C(=O)c2cc(OC)c(OC)c(OC)c2)C1 (stereo not given)	nt	nt	nt	nt	i
Cc1cc(C(=O)CCl)c(C)n1CCc1ccc(Cl)cc1	?	i	i	8.3µM	i
CC1CC(O)(Cc2ccccc2)C(C)CN1C (stereo not given)	i	?	i	i	i
CCCN(CCC)C(=O)C1CCN(c2cc(C)nc3c(-c4ccc(OC)c(OC)c4)c(C)nn23)CC1	?	i	?	?	i
CCS(=O)(=O)N1CCN(S(=O)(=O)c2ccccc2[N+](=O)[O-])CC1	i	i	i	i	i
O=C(C1CC1)N1N=C(c2ccc(F)cc2)CC1(O)C(F)(F)F (stereo not given)	i	i	i	12µM	i
SMILES	Pf growth 48h	SARS PLpro yeast	NS1 inh	Pf growth 96h	RE007 growth inh
CS[C@]12C(=O)C[C@]3(C)[C@@H](CC[C@@]3(O)C(=O)CO)[C@@H]1CCC1=CC(=O)CC[C@]12C	nt	nt	i	nt	nt
CCOc1ccccc1CN1CCC(CO)(CCOc2ccccc2)CC1	?	i	i	i	i
CCC(NC(=O)c1cncc(Br)c1)c1ccccc1 (stereo not given)	nt	nt	nt	nt	i
CCOc1ccc(N2C(=O)CC(N(CCc3ccc(OC)c(OC)c3)C(=O)/C=C/C(=O)O)C2=O)cc1 (stereo not given)	i	i	i	i	i
O=[N+]([O-])c1ccc(S(=O)(=O)Nc2ccc(-c3ccccc3)cc2)cc1	nt	nt	nt	nt	35.5µM
O=C(c1ccc(NC2=NC3CS(=O)(=O)CC3S2)cc1)N1CCN(c2ccc([N+](=O)[O-])cc2)CC1 (stereo not given)	i	i	i	i	i
Cc1noc(C)c1COC(=O)c1ccccc1Sc1ccccc1C#N	nt	i	i	11.7µM	i
CCOC(=O)C1(C)CCN1C(=O)c1cc2ccccc2s1 (stereo not given)	nt	nt	nt	nt	i
O=C(Nc1ccc2nc(N3CCOCC3)sc2c1)c1cc2ccccc2o1	nt	nt	nt	nt	i
CC(C)(C)OC(=O)NCCCC[C@H](NC(=O)c1nc[nH]c1C(=O)NCc1ccccc1)C(=O)OC(C)(C)C	?	i	i	?	i
COc1ccccc1N1C(=O)C2C3C=CC(CC3)C2C1=O (stereo not given)	10.4µM	i	i	i	i
C/C(=N\NC(=O)c1ccc(NS(=O)(=O)c2cccs2)cc1)c1ccccn1	?	i	?	12µM	i
COc1ccc(N2CCN(C(=O)c3cccn4c(=O)c5ccccc5nc34)CC2)cc1	i	i	nt	i	i
Cc1cccc(-c2nc(S(=O)(=O)c3ccc(F)cc3)c(NCCCN3CCOCC3)o2)c1	?	i	i	13µM	i
CCC(C)C(NC(=O)c1ccccc1NC(=O)c1ccc(C)cc1)C(=O)O (stereo not given)	?	i	nt	i	i
COc1ccc(C(=O)NCc2nnc(SC)n2Cc2ccccc2)cc1	i	i	nt	i	i
O=C(NCCN1CCOCC1)c1cc(Br)ccc1Cl	i	i	i	i	i
Cc1cccc(N(Cc2cc3ccc(C)cc3[nH]c2=O)S(=O)(=O)c2ccccc2)c1	?	i	i	?	i
C[C@@H](C(=O)O)c1ccc(C(=O)c2ccccc2)s1	i	nt	nt	i	nt
Cc1cccc(-n2ccnc2CN2CCN(C3CCCC3)C(CCO)C2)c1 (stereo not given)	i	i	i	6.57µM	i
CCOC(=O)c1[nH]c2ccc(Br)cc2c1NC(=O)CCN1CCCCC1	?	i	i	?	nt
C/C(=N\NC(N)=S)c1ccccc1	i	i	i	?	i
COc1ccc(N/C=C\C(=O)c2ccc3c(c2)OCO3)cc1OC	i	i	i	4.7µM	?
Cc1cccc(C(C)C)c1NC(=O)c1cccnc1	i	i	i	12µM	i
Cc1cc(Cl)cc(C)c1OCCOCCNCc1ccccc1	?	i	i	14.7µM	i
SMILES	Pf growth 48h	SARS PLpro yeast	NS1 inh	Pf growth 96h	RE007 growth inh
Cc1cc(C=O)c(C)n1-c1ccc2c(c1)OCO2	i	i	i	3.7µM	i
CCCOc1ccc(N2C(=O)CC(N3CCC(C(=O)OCC)CC3)C2=O)cc1 (stereo not given)	i	i	i	i	5.6µM
Cc1nn(C)cc1S(=O)(=O)NCc1ccccc1Cl	i	i	i	?	i
COc1cccc(Cn2c(N)c(C#N)c3nc4ccccc4nc32)c1OC	?	i	i	10µM	i
CCOC(=O)C1CCN(C(=O)CSc2c3c(nc4ccccc24)CCC3)CC1	i	i	nt	i	i
CCCCC1(c2ccc(F)cc2)NC(=O)N(CC(=O)N2CCN(C(=O)c3ccco3)CC2)C1=O (stereo not given)	i	i	i	6.6µM	i
Cc1ccc(C)c(NC(=S)NC(NC(=O)Cc2ccccc2)C(Cl)(Cl)Cl)c1 (stereo not given)	?	i	i	nt	i
COCCN(C(=O)c1csnn1)C(C(=O)NC1CCCCC1)c1ccccc1F (stereo not given)	i	i	i	i	i
